Molecules are shown by their SMILES. Values joined by “and” are separate entries in the source; they are usually repeats but may differ in a detail not shown here. Equal entries are not always repeated. Unmarked numbers belong to inactive results. Active and inactive are the calls of the source.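 The calls were made as follows, unless noted: active = mean inhibition over 43.08%, the solvent-only control mean plus 3 SD; inactive = the rest.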

From PubChem BioAssay come the findings set out here.

Assay [1] has as its target Nuclear receptor coactivator 3 (Homo sapiens) (UniProt Q9Y6Q9). The experiment in a line: NCOA3 GAL4-fusion reporter inhibition – cell-based, luminescence, quadruplicate, confirmation (AID 588792).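 Also: 0% = DMSO treated cells and 100% = gossypol at 36 µM.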 The settings on record: HEK293 GAL4-SRC3 luciferase reporter, at 3.6 µM, stronger effect = higher value.
In assay [2] the test system is transactivating tegument protein VP16 (Human herpesvirus 1), Gal4-VP16 luciferase reporter. The assay can be described thus: repression of VP16-driven luciferase reporter – cell-based, luminescence, high throughput, counter-screen for SRC3 inhibitor project (AID 588794; in the data active = inhibition above about 30%). The settings on record: mammalian cells, at 3.6 µM, stronger effect = higher value.
Assay [3] deals with Nuclear receptor coactivator 1 (Homo sapiens) (UniProt Q15788). The experiment in a line: NCOA1 GAL4-fusion reporter inhibition – cell-based, luminescence, quadruplicate, confirmation (AID 588820;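 active = mean inhibition above 46.68%, the untreated control wells mean plus 3 SD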;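 also: 0% = DMSO wells and 100% = gossypol 36 µM treated wells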). To be noted: HEK293 GAL4-SRC1 luciferase reporter, at 3.6 µM, stronger effect = higher value.
Chain of Nuclear receptor coactivator 1 (Homo sapiens) (Q15788 whole entry, looked up, the tested form may be a part): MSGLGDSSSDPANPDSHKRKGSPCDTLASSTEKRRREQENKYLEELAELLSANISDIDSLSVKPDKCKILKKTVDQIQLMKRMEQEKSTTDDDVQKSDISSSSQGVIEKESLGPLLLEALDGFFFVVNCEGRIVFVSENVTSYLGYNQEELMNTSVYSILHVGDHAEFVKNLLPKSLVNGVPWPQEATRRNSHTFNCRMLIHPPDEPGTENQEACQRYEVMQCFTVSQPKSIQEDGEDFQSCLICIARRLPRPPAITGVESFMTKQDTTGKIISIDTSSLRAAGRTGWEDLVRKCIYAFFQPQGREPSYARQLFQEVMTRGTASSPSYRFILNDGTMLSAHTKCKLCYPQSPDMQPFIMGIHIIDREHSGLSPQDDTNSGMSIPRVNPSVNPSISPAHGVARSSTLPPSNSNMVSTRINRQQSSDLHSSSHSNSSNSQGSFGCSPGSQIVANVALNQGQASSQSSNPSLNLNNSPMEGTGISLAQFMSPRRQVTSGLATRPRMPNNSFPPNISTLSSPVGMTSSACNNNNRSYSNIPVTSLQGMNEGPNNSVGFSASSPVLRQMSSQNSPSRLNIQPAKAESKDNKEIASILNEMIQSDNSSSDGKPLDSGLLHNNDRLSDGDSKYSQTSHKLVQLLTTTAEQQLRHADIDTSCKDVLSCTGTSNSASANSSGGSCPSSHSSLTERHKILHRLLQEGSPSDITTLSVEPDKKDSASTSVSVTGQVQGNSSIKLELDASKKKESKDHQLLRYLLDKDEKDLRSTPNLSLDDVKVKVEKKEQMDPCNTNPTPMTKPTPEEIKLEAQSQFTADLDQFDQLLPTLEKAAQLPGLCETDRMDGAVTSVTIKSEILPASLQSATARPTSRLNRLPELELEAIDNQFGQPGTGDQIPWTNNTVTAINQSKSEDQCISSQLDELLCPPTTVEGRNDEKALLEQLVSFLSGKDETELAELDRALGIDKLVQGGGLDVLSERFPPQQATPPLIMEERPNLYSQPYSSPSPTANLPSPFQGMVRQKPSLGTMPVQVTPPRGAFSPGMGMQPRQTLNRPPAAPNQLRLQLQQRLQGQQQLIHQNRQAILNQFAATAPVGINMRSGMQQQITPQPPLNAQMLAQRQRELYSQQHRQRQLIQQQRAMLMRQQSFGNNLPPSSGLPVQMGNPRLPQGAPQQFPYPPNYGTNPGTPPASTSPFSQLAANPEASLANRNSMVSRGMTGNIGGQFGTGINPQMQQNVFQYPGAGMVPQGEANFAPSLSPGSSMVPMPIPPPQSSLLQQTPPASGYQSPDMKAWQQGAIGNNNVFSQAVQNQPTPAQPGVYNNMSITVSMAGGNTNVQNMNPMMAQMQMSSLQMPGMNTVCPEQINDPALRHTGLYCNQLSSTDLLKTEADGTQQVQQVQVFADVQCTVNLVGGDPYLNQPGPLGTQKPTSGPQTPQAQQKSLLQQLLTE
The nature of assay [4]: repression of VP16-driven luciferase reporter – cell-based, luminescence, high throughput, counter-screen for SRC1 inhibitor project (AID 588824; in the data active = inhibition above about 25%). To be noted: cell-based VP16 transactivation luciferase luminescence; at 3.6 µM; stronger effect = higher value.

Chain of Nuclear receptor coactivator 3 (Homo sapiens) (Q9Y6Q9 whole entry, looked up, the tested form may be a part): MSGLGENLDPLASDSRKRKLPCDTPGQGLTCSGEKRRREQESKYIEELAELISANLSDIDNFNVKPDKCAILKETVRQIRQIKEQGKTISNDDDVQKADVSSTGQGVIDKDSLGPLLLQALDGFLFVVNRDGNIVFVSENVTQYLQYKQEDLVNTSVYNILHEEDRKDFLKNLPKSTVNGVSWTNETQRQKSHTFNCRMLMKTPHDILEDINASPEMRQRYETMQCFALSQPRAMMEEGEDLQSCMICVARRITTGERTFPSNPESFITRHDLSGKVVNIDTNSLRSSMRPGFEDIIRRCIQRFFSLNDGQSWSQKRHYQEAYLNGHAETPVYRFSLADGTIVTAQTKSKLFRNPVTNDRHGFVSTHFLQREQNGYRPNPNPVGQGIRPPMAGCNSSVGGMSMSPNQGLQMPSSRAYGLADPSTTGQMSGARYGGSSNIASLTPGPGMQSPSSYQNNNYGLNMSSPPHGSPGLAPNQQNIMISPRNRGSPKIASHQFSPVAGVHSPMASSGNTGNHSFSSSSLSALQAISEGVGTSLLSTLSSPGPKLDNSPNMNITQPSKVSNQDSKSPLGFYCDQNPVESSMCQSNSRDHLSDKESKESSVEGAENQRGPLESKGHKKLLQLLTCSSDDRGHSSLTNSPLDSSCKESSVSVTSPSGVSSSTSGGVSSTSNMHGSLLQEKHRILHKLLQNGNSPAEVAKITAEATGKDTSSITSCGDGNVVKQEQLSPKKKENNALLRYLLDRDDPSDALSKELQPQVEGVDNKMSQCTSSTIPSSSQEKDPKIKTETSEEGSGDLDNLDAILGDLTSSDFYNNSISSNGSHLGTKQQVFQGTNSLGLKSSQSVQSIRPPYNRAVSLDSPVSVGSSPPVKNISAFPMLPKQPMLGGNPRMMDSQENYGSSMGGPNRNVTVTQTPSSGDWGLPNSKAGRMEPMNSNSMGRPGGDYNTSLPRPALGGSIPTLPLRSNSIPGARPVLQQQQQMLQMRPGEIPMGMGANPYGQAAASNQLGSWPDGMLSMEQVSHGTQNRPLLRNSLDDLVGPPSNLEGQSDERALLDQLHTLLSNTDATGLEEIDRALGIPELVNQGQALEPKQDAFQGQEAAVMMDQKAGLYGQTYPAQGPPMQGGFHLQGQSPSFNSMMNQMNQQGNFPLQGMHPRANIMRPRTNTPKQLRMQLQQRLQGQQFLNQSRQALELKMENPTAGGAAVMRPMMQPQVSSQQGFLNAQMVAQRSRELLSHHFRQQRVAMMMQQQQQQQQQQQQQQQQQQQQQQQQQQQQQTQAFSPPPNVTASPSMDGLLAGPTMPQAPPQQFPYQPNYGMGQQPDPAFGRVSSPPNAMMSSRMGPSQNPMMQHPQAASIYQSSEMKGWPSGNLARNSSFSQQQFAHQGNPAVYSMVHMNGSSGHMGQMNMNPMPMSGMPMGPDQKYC

For orientation: inhibition means the change of the read-out against control, counted positive when it falls. Consider `S=c1[nH]nc(C2CCCCC2)n1/N=C/c1ccco1`, for which the inhibition in assay [1] is -2.38%; in assay [2] it was -11.2%.

Consider `Cc1cc(C)n(CCC(=O)N/N=C/c2ccccc2O)n1`, for which the values for the inhibition in assay [1] and in assay [2] were 18% and 4.14%, respectively.

Turning to `CN1/C(=C\C(=O)C[n+]2cccc(Br)c2)C(C)(C)c2ccccc21`, the inhibition in assay [1] was 25.3%; in assay [2], 21.2%.

`Cc1ccc2c(c1)c(C)cc[n+]2Cc1ccccc1`: the inhibition in assay [1] was 10.7%; in assay [2], 4.92%.

In the case of `Cn1c(N)c(C(=O)COC(=O)C2CC(=O)N(Cc3ccccc3)C2)c(=O)n(C)c1=O` (stereo not drawn), the figures for the inhibition in assay [1] and in assay [2] were -0.18% and -2.93%, respectively.

Turning to `Cc1cc(C)c2nc(C(F)(F)F)c(C#N)c(N)c2c1`, the inhibition in assay [1] was 45.1% (active); in assay [2], 31.6% (active).

For `COc1ccc(CNC(=O)COC(=O)c2cc(-c3ccc(Cl)s3)nc3ccccc23)cc1`, the inhibition is -14.9% in assay [1] and -13.6% in assay [2].

For the compound `CCCn1nc(C(=O)NCC2COc3ccccc3O2)c2ccccc2c1=O` (stereo not drawn), the inhibition is 9.61% in assay [1] and 3.2% in assay [2].

`CCn1cc(C(=O)NCc2ccccn2)c(=O)c2cc(F)c(N3CCN(C)CC3)cc21`: the values for the inhibition in assay [1] and in assay [2] were -0.49% and 3.18%, respectively.

Turning to `COc1ccc(NC(=O)N(C)C[C@H]2Oc3c(NC(=O)Nc4ccc(C(F)(F)F)cc4)cccc3C(=O)N([C@H](C)CO)C[C@@H]2C)cc1`, the inhibition in assay [1] was 10.2%; in assay [2], -6.34%.

On to `Cc1ccc(C2CC(C(F)(F)F)n3nc(C(=O)NCc4c(C)nn(C)c4C)c(Cl)c3N2)cc1` (stereo not drawn), for which the inhibition in assay [1] was 7.71%; in assay [2], 15.1%; in assay [3], -7%; in assay [4] it was 10.9%.

As for `Cn1c(/C=C/c2ccc(Cl)cc2)c([N+](=O)[O-])c(=O)n(C)c1=O`, the inhibition in assay [1] is 39.6%; in assay [2] it was 35.7% (active); in assay [3], 36.3%; in assay [4], 28.6% (active).

Turning to `O=C(N/N=C\c1c(O)ccc2ccccc12)c1cncc(Br)c1`, the inhibition in assay [1] was 83% (active); in assay [2], 84% (active); in assay [3], 77.7% (active); in assay [4], 80.5% (active).

In the case of `C(C#CCCCCCCCCC[n+]1ccccc1)#CCCCCCCCCC[n+]1ccccc1`, the inhibition is 58.9% (active) and 59.3% (active) in assay [1]; 70.3% (active) and 74.5% (active) in assay [2]; 41.7% in assay [3]; 73.4% (active) in assay [4].

In the case of `O=C(NCc1cccs1)c1nc2c(nnn2Cc2ccccc2Cl)c(=O)[nH]1`, the inhibition in assay [1] was 84.2% (active); in assay [2], 79.5% (active); in assay [3] it was 58.5% (active); in assay [4], 74.7% (active).

On to `CCc1ccc2[nH]c3nc(N/N=C/c4cccc(O)c4)nnc3c2c1`, for which the inhibition in assay [1] is 37.2%; in assay [2], 64.4% (active); in assay [3], 22.6%; in assay [4], 59.5% (active).

For `Fc1ccc(NC(=S)NNc2ncc(C(F)(F)F)cc2Cl)c(F)c1`, the inhibition in assay [1] was 4.99%; in assay [2], 23%; in assay [3], 15.9%; in assay [4] it was 29.1% (active).

On to `Cc1[nH]ccc2cc3nc4ccccc4c3cc12`, for which the inhibition in assay [1] is 13.9%; in assay [2] it was 36.2% (active); in assay [3], 31.7%; in assay [4], 39.4% (active).

On to `COc1ccc(NC(=O)c2cc([N+](=O)[O-])ccc2O)cc1`, for which the inhibition is 42.1% in assay [1], 35.5% (active) in assay [2], -37.7% in assay [3] and 29.2% (active) in assay [4].

On to `c1nc2sc3c(c2c2nnnn12)CCCC3`, for which the inhibition in assay [1] was 28%; in assay [2] it was 24.2%; in assay [3], 36.8%; in assay [4], 9.37%.

For the compound `C#CC[N+](C)(C)CCCCCCCCCC`, the inhibition in assay [1] was 18.6%; in assay [2], 23.2%; in assay [3], 9.87%; in assay [4], 16.1%.

As to `COc1ccc(-c2coc3c(C(=O)Nc4cc(OC)c(OC)c(OC)c4)cccc23)c(C)c1`, the inhibition in assay [1] is 19.8%; in assay [2], 29.8% (active); in assay [3], 0.16%; in assay [4] it was 31.8% (active).

As to `Nc1ncnc(NCc2ccc(F)cc2)c1[N+](=O)[O-]`, the inhibition in assay [1] is 62.7% (active); in assay [2], 29.8% (active); in assay [3] it was 52.7% (active); in assay [4] it was 29.9% (active).

Turning to `COc1ccc(Cc2noc(CN3CCN(c4ccc(Cl)cn4)CC3)n2)cc1OC`, the inhibition in assay [1] was 14.7%; in assay [2] it was 21.5%; in assay [3], 6.4%; in assay [4] it was 33% (active).

On to `O=C(CCc1ccccc1)N/N=C/c1cc(Br)ccc1O`, for which the inhibition was 24.5% in assay [1] and 17.2% in assay [2].
